Shown are actives, neighbours in structure and some others; about 1.5% of the full set was active somewhere.
AID504770: E. coli YBA685 growth inhibition, screen for V. cholerae RctB inhibitors; E. coli YBA685 rctB-dependent plasmid, OD600 growth, 3 h; hits give low values; z-score (concentration not given with the values); 0.27% of 130,000 active; AID 504770; in the data active = z-score below about -2, passing the limit was not always enough
Mtb MenB inh: Mtb MenB enzyme inhibition | P9WNP5 | 0.43% of 100,000 active | AID 540299 | inhibition, % (test concentration not listed) | MenB enzyme assay, absorbance read-out; in the data active = inhibition above about 21%, passing the limit was not always enough
Polio RdRp inh: poliovirus RNA polymerase inhibition; AID 588519; % elongation, % (compound at 16.7 µg/mL); 0.66% of 150,000 active; poliovirus polymerase elongation, fluorescence polarization; hits give low values; in the data active = % elongation below about 90%
Target sequence (P03300 1749-2209 limits assumed): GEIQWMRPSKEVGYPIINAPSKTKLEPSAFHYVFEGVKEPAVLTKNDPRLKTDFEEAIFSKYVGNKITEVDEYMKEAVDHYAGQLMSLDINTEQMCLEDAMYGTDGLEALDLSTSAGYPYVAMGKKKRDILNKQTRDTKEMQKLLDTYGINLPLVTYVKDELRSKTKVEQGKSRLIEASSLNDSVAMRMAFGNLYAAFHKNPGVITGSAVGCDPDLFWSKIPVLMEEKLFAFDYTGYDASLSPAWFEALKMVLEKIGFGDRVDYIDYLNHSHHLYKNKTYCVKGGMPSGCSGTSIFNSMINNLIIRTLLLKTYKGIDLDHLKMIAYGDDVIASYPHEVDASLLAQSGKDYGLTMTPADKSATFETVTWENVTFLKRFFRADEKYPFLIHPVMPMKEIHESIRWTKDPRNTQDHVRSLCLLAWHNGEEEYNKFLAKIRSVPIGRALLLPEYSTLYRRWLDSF
Mtb MbtI inh: inhibitors of Mycobacterium tuberculosis siderophore enzyme MbtI. P9WFX0. purified MbtI enzyme, fluorescence intensity read-out. inhibition, % (concentration not given with the values). 0.89% of 100,000 active; in the data active = inhibition mostly above about 56%, no sharp cut-off; inactive = mostly below about 77%
Hits are given with their value; n = inactive; x = no result given; ! = not confirmed by another sample.

SMILES | AID504770 | Mtb MenB inh | Polio RdRp inh | Mtb MbtI inh
CCn1c(N)c(C(=O)NC)sc1=S | n | n | n | 87
O=C1CC(N2CCCC2)C(=O)N1c1ccccc1 (configuration not stated) | n | n | n | 63
COc1ccc(N2CCN(C(=S)Cc3ccccc3)CC2)cc1 | n | n | x | n
O=S(=O)(c1ccc(Cl)cc1)N1CN(Cc2cccs2)c2nc3ccccc3nc21 | n | n | x | n
CN(CC(=O)NC1CCSc2ccccc21)S(=O)(=O)c1ccc(F)cc1 (configuration not stated) | n | n | n | n
CCOc1ccc(NC(=O)Cc2cccc3c(S(=O)O)cccc23)cc1 | n | n | n | 65
N#CCCn1nc(-c2ccc(Cl)cc2)cc1-n1c(C(F)(F)F)nc2ccccc21 | n | n | n | n
O=c1sc2c(n1-c1ccccc1)SCC1COc3ccccc3C21 (configuration not stated) | n | n | n | n
O=C1c2ccccc2-c2nn(C(=O)C3CCN(S(=O)(=O)c4cccs4)CC3)c3cccc1c23 | n | n | n | n
O=C(Nc1scc(-c2cccs2)c1C(=O)O)c1cccs1 | n | n | n | x
CC(NC(=O)C(=S)N1CCCC1)c1ccccc1 (configuration not stated) | n | n | n | n
Cn1/c(=N/N=C2c3cc(S(=O)(=O)NCCO)ccc3-c3ccc(S(=O)(=O)NCCO)cc32)sc2ccccc21 | n | n | n | n
O=C1c2ccccc2C(=O)c2c1oc1c3c(ccc21)OCN(C1CCCC1)C3 | n | n | 83.0 | n
COc1cc(NC(C)CCCN)c2ncccc2c1 (configuration not stated) | n | n | 58! | n
CN1C(=O)C(=Cc2cn(CC(=O)O)c3ccccc23)C(=O)N(C)C1=S | n | n | n | 75
O=c1[nH]c(-c2ccc(S(=O)(=O)N3CCCC3)cc2)nc2sc3c(c12)CCCC3 | n | n | n | n
CN(C)S(=O)(=O)c1ccc(SCCCn2c(=O)[nH]c3ccccc32)nc1 | n | n | n | n
COC(=O)c1cn(CC(N)=O)c2nc(C)ccc2c1=O | n | n | n | n
COC(=O)Cc1[nH]n(-c2nc3ccccc3s2)c(=O)c1C(C)=O | n | n | n | x
O=C1NC(=O)N(c2ccccc2)C(=O)/C1=C/C=C/c1ccco1 | n | n | n | 88
Cc1ccc2c(c1)N(CC(N)=O)C(=O)CO2 | n | n | n | n
Nn1c(Cc2ccccc2)n[nH]c1=S | n | n | n | 99
CC(C)Cn1cc(NC(=O)NCc2ccccc2)c2ccccc2c1=O | x | x | 12 | x
Cc1cc(/C=C2\N=COC2=O)ccc1C(F)(F)F | n | x | x | x
Cc1n[nH]c(=S)n1/N=C\c1ccco1 | n | n | 90 | n
SMILES | AID504770 | Mtb MenB inh | Polio RdRp inh | Mtb MbtI inh
NC(=O)/C=C/C(=O)Nc1ccc2c(c1)OCO2 | n | n | n | 101
Cc1nonc1NC(=O)Nc1cccnc1 | -2 | n | n | x
O=C1NC(=O)N(Cc2ccco2)C(=O)/C1=C\c1ccco1 | n | n | n | n
O=C(O)CCc1nc2ccccc2n1-c1ccccc1 | n | x | n | n
COC(=O)c1c(C)oc2ccc(NS(=O)(=O)c3ccc(C)cc3)cc12 | n | x | x | x
CC(=O)Nc1ccccc1N | n | n | n | x
N#Cc1cc(-c2ccccc2C(F)(F)F)no1 | -2.6 | n | n | n
O=c1/c(=C\c2ccncc2)sc2nc3ccccc3n12 | n | n | 63 | x
CC(c1ccccc1)n1c(=S)[nH]c2ccccc21 (configuration not stated) | n | n | n | 89
COc1cccc(CNC(=O)C23CC4CC(CC(O)(C4)C2)C3)c1 | n | n | n | n
Cc1cccc(C)c1Nc1nn2c(=O)c3ccccc3nc2s1 | n | n | 88 | n
N#Cc1cccc(NC(=O)COC(=O)/C=C/c2ccccc2)c1 | n | x | n | n
Cc1cc(C)c(C#N)c(=S)[nH]1 | n | n | n | 90.3
Oc1ccccc1OCc1nc2ccccc2s1 | n | x | n | 51.8
CCOc1cc(/C=C(\C#N)C(=O)OC(C)C)ccc1OCC(=O)N(C)C | n | n | n | n
O=C(CSc1ccccc1F)Nc1nc(-c2cccs2)cs1 | n | n | x | n

From PubChem BioAssay
